# Fam108B inh: blocks mouse Fam108B hydrolase in RBBP9 counter-screen | actives 0.33% (n = 300,000) | AID 1947 | inhibition, % at 9.51 µM | recombinant Fam108B, FP-Rh probe fluorescence polarization;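 active = inhibition above the screen mean inhibition plus 3 SD, computed separately per campaign, cut at about 18% in these data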;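 note: inhibitors lower polarization as less probe binds the enzyme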
# pPAFAH inh: pPAFAH (human) enzyme inhibition. actives 1.5% (n = 330,000). Q13093. AID 463082. recombinant pPAFAH, FP-rhodamine probe fluorescence polarization. inhibition, % at 3.39 µM;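 active = inhibition above the mean inhibition across the screen plus 3 SD, cut at about 25% in these data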;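 note: inhibitors block binding of the rhodamine activity-based probe so polarization drops; 0% = enzyme with DMSO and 100% = wells lacking pPAFAH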
# PAFAH1B3 inh: inhibitors of human PAFAH1B3; Q15102; actives 0.28% (n = 340,000); AID 492972; recombinant PAFAH1B3, FP-rhodamine probe, fluorescence polarization; inhibition, % at 3.39 µM;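 active = inhibition above the screen-wide average of all tested compounds plus 3 SD, cut at about 25% in these data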;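 note: 0% = enzyme with DMSO only and 100% = wells lacking PAFAH1B3 protein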
# Target sequence (Q15102 whole entry, looked up): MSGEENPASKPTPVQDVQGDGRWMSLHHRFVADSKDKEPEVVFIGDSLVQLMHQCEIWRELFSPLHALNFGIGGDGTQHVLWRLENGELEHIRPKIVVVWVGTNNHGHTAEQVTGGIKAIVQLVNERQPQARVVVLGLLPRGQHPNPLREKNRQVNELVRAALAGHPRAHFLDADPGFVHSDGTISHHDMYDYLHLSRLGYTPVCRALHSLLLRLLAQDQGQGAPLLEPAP
# PAFAH2 inh: inhibitors of human PAFAH2; Q99487; recombinant PAFAH2, FP-rhodamine activity probe, fluorescence polarization; inhibition, % at 3.39 µM; actives 0.99% (n = 340,000);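 active = inhibition above the mean over all tested compounds plus 3 SD, cut at about 30% in these data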;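 note: inhibitors block probe labeling of enzyme so polarization drops; 0% = enzyme with DMSO and 100% = wells lacking PAFAH2 protein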
# PAFAH1B2 inh: PAFAH1B2 (human) inhibition. recombinant PAFAH1B2, FP-rhodamine activity probe, fluorescence polarization. inhibition, % at 3.39 µM. actives 1.2% (n = 340,000);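 active = inhibition above the mean of all tested compounds plus 3 SD, cut at about 24% in these data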;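 note: 0% = enzyme with DMSO and 100% = wells lacking PAFAH1B2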
# Target sequence (P68402 whole entry, looked up): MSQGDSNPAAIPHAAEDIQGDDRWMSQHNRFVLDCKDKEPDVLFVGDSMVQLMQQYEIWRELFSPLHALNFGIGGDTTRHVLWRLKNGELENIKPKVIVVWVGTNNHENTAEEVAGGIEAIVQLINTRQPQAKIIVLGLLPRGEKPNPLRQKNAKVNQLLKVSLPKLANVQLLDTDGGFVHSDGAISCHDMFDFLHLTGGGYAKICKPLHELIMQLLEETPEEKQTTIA
# PME-1 inh: PME-1 (human) inhibition | recombinant PME-1, FP-Rh probe fluorescence polarization | actives 0.53% (n = 320,000) | inhibition, % at 5.9 µM | AID 2130;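 active = inhibition above the campaign mean of all compounds plus 3 SD, cut at about 26% in these data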;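 note: competitive labeling of PME-1 active site by serine hydrolase directed probe; 0% = PME-1 with DMSO and 100% = wells lacking PME-1 enzyme; inhibitors block probe labeling so polarization falls and inhibition rises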
# PAFAH2 confirm: PAFAH2 (human) inhibition, confirmed | shares compounds with PAFAH2 inh | recombinant PAFAH2, FP-rhodamine activity probe, fluorescence polarization | inhibition, % at 3.39 µM | actives 65% (n = 2,300) | AID 493030;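 active = mean inhibition over three repeats above a set limit taken from the earlier primary screen, cut at about 30% in these data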;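 note: inhibitor blocks binding of rhodamine activity probe so polarization falls; 0% = enzyme with DMSO and 100% = wells lacking PAFAH2 protein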
# The depositor's hits bear a star; / = not tested or not shown. Only some compounds are listed: those with a hit (about 2.8% of all), similar ones and a draw of the others.
SMILES,Fam108B inh,pPAFAH inh,PAFAH1B3 inh,PAFAH2 inh,PAFAH1B2 inh,PME-1 inh,PAFAH2 confirm
O=[N+]([O-])c1sccc1CS(=O)(=O)c1ccccc1,-1,1,5,6,0,-4,/
N#Cc1ccccc1NC(=O)COC(=O)c1ccc2c(c1)OCO2,/,4,8,62*,4,1,53*
CC(Sc1nnc(Cc2ccccc2)o1)C(=O)Nc1ccccc1[N+](=O)[O-] (centres undefined),/,11,13,6,8,3,/
Cc1cccc(N2NC(=O)/C(=C/c3ccc(-c4ccc(Cl)c(C(=O)O)c4)o3)C2=O)c1,/,/,24,32*,17,/,20
Cc1ccc(C(=O)n2nc(-n3cccc3)c3c(C)cc(C)nc32)cc1,/,/,10,49*,2,/,51*
CCOC(=O)c1ccc(NC(=O)N2CCN(c3ccccc3OC)CC2)cc1,0,4,6,0,-1,-3,/
CCc1nnc(NS(=O)(=O)c2ccc(NCc3cc(Cl)cc(Cl)c3O)cc2)s1,5,-8,14,22,2,-2,/
COc1ccc(/C=C/C(=O)OCC(=O)Nc2cccc(S(=O)(=O)NC3=NCCCCC3)c2)cc1,/,3,9,68*,-2,/,50*
O=C(COC(=O)c1ccc(O)cc1)NC(c1ccccc1)c1ccccc1,/,17,1,46*,10,/,36*
c1ccc2nc(-c3ccc4c(c3)OCO4)ccc2c1,-3,0,6,5,6,-3,/
CC(=O)CCC(=O)N1CCCC(N2CCN(c3cccc(Cl)c3)CC2)C1 (centres undefined),2,4,-6,1,0,1,/
O=C(COC(=O)/C=C/c1ccccc1)Nc1ccccc1Br,2,9,-3,64*,3,1,54*
CCC/C(C)=N/NC(=O)c1ccccc1O,-3,-5,-2,1,3,-10,/
CS(=O)(=O)c1ccc(Cl)c(NC(=O)Cc2ccccc2F)c1,-1,13,7,52*,1,-1,30*
CC[C@@H]1C=C(C(=O)O)[C@H](c2ccc(C)cc2)N1S(=O)(=O)c1ccc(C)cc1,/,2,7,1,8,/,/
Cc1ccc(C(=O)NNC(=O)c2ccc(Br)s2)cc1S(=O)(=O)N1CCOCC1,/,5,4,39*,1,-6,-4
N#C/C(=C/c1ccc(F)cc1)S(=O)(=O)c1ccccc1,-3,6,10,-2,10,-3,/
CC(=O)C(Cc1ccccc1)NC(=O)COC(=O)c1cccc(C)c1[N+](=O)[O-] (centres undefined),/,6,14,36*,7,/,14
O=C(OCc1nnc(-c2ccccc2)o1)c1cccc(-n2cnnn2)c1,4,-6,6,47*,3,-2,40*
O=C(COC(=O)/C=C/c1ccco1)Nc1cc(S(=O)(=O)N2CCOCC2)ccc1Cl,/,6,-2,42*,2,/,37*
CCN(C(=O)COC(=O)/C=C/c1ccc2c(c1)OCO2)c1c(N)n(Cc2ccccc2)c(=O)[nH]c1=O,/,/,1,3,3,/,/
COc1ccc(/C=N/NC(=O)c2cc3c(ccc4ccccc43)o2)cc1OC,/,/,4,-4,6,/,/
COc1ccc(/C=C2\SC(=S)N(NS(=O)(=O)c3ccc(C)cc3)C2=O)c(OC)c1,0,19,18,9,8,-10,/
Cc1ccc(C)c(NC(=O)COC(=O)c2ccc3c(c2)OCCO3)c1,/,1,6,53*,1,-8,61*
Cc1ccccc1N1CCN(C2=NC(=O)/C(=C\c3cccs3)S2)CC1,-4,20,6,41*,1,10,31*
SMILES,Fam108B inh,pPAFAH inh,PAFAH1B3 inh,PAFAH2 inh,PAFAH1B2 inh,PME-1 inh,PAFAH2 confirm
COc1cccc(NC(=O)CN(C)C(=O)C(C)Sc2ccccc2)c1 (centres undefined),/,/,-3,-2,1,/,/
COc1cc(/C=C/C(=O)OCC(=O)Nc2ccc(Cl)cn2)ccc1O,/,5,7,64*,4,6,66*
CC(C)(C)OC(=O)N1CC=C2C(C#N)=C(N)C(C#N)(C#N)C(c3cccs3)C2C1 (centres undefined),-5,4,6,14,6,9,/
COc1ccc(N2CCN(C(CNC(=O)C(=O)NC3CCCC3)c3ccco3)CC2)cc1 (centres undefined),6,-1,-4,-6,3,-8,/
CCN(CC)S(=O)(=O)c1ccc(OC)c(NC(=O)c2ccc3c(c2)OCO3)c1,5,6,2,7,7,5,/
CC(C)=CC(=O)OCC(=O)Nc1ccc(Cl)cn1,-4,3,5,52*,5,1,43*
COc1ccccc1NS(=O)(=O)c1cc([N+](=O)[O-])ccc1N/N=C/c1c[nH]c2ccccc12,10,12,3,2,2,11,/
O=C(COC(=O)c1ccccc1)Nc1ccccc1Br,0,10,-7,36*,-2,-5,25
CCOc1cc(/C=C(\C#N)C(=O)Nc2ccccc2C(=O)O)ccc1OC(=O)c1ccc(C)cc1,1,-6,-3,-1,-2,-5,/
CC(C)CNC(=O)COC(=O)c1ccccc1SCC(=O)NCC(C)C,2,2,11,44*,2,2,32*
COc1cc(OC)c(C(=O)OCC(=O)NC23CC4CC(CC(C4)C2)C3)cc1OC,/,5,7,97*,1,/,82*
O=C(COC(=O)c1ccco1)NCc1cccs1,-5,-6,3,34*,2,1,20
O=C(OCc1nnc(-c2ccccc2)o1)c1ccc(CO)cc1,1,2,8,55*,0,-1,56*
O=C(Nc1ccc(Cl)cc1)[C@@H]1[C@@H]2C(=O)N(c3ccc(Cl)cc3)C(=O)[C@@H]2[C@H]2C=CC=NN21,-3,24,3,33*,-2,-5,-3
Cc1ccc(NC(=O)COC(=O)c2ccc3c(c2)NC(=O)C2CCCN32)cc1 (centres undefined),-22,6,-13,68*,-10,-25,76*
CC(=O)c1ccc(OCc2cc(C(=O)NC(C)CCn3cccn3)no2)cc1 (centres undefined),5,2,0,-1,6,0,/
CCc1cccc(CC)c1NC(=O)COC(=O)c1ccc(F)c(S(=O)(=O)N(CC)CC)c1,1,17,8,30*,4,-3,26
C=CCn1c(-c2cccn(Cc3cccc(Cl)c3)c2=O)n[nH]c1=S,-2,-1,-1,-1,1,1,/
Cc1nc2ccc(NC(=O)CSc3ccccc3)cc2s1,/,2,13,2,8,/,/
O=C(COC(=O)c1ccccc1O)Nc1cc([N+](=O)[O-])ccc1Cl,4,-1,3,-5,6,-1,/
CC1CCN(Cc2nnnn2CCCC(=O)N(C)C2CCOC2)CC1 (centres undefined),-1,2,5,4,6,3,/
COc1ccc2cc(C=NS(=O)(=O)c3ccc(C)cc3)n(C)c2c1,/,2,-1,2,4,-2,/
O=C(COC(=O)c1ccc(Cl)nc1)Nc1ccc2c(c1)OCO2,0,1,-1,53*,-1,0,39*

# Bioassay records from PubChem BioAssay.
